# Data reported in PubChem BioAssay (NCI).
# About 79,000 compounds went through this panel and 15% of them were active in at least one assay; those are over-represented in the sample as a whole. The source made the active and inactive calls. Rule as the data show it: active = growth inhibition above about 70%; inactive = the rest.
# Experiment: NCI Yeast Anticancer Drug Screen. Data for the rad50 strain (AID 155);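 also: 0% = growth of vehicle-only cultures of the same strain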
# Settings: S. cerevisiae rad50 strain growth inhibition; at 50.0 µM; hits give high values
# Outline: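 Growth of the mutant yeast was measured after compound exposure and referenced to vehicle-treated cultures.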
row,Compound,growth inhibition
1,CC(=O)O[C@H]1CC[C@]2(C)C3=CC[C@]4(C)[C@@H](C(C)=O)CC[C@H]4[C@@]34C=C[C@]2(C1)C1C(=O)OC(=O)C14 (stereo not given in full),58.2% (inactive)
2,Cc1cc(O)c2c(c1)C(=O)c1c(c(O)cc(O)c1-c1c(O)cc(O)c3c1C(=O)c1cc(C)cc(O)c1C3=O)C2=O,64.8% (inactive)
3,NC(=O)/C(=N\NC(=O)c1cc2ccccc2cc1O)C1C(=O)N(c2ccccc2)N=C1N (stereo not given),71.5% (active)
4,CCNC(=S)NNC(=S)NNc1ccccc1,41.3% (inactive)
5,OCC(O)C(O)C(O)C(O)C(O)C(/C=N/Nc1ccccc1)=N/Nc1ccccc1 (stereo not given),55.2% (inactive)
6,O=C(CN(Cc1ccccc1)Cc1ccccc1)c1ccccc1,19.6% (inactive)
7,COC(=O)C1CCC(c2ccccc2)CC1C(=O)OC (stereo not given),24.9% (inactive)
8,COc1ccc2c(c1)C(=O)C(Br)CC2 (stereo not given),25.4% (inactive)
9,O=C1c2ccccc2C(=O)c2sc(Nc3ccc(Cl)cc3)nc21,90.5% (active)
10,O=Nc1c(-c2cccc([N+](=O)[O-])c2)nc2cnccn12,97.7% (active)
11,CC/C(=N\NS(=O)(=O)c1ccc(C)cc1)c1cccc(OC)c1,69.6% (inactive)
12,NNC(=S)NN/C=C(\C=Nc1ccccc1)[N+](=O)[O-],69.8% (inactive)
13,CC(C)(C)c1ccc(CN2CCN(C(c3ccccc3)c3ccc(Cl)cc3)CC2)cc1 (stereo not given),15.7% (inactive)
14,O=C1OCc2cccc3cccc1c23,88.5% (active)
15,CC(C)CC(NC(=O)COc1c(Cl)cc(Cl)c(Cl)c1Cl)C(=O)O (stereo not given),13% (inactive)
